From PubChem BioAssay (NCI) come the findings set out here.

The panel holds about 83,000 compounds, 20% with a hit somewhere; the sample as a whole holds those more often.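 Negative percent growth values reflect cell death: -40 means 40% of the cells present at the start died, and -100 means all died.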 The source made the active and inactive calls. Rule for the calls: active = growth percent below 10; inactive = the rest.

The subject of this test is A498 renal. Briefly: NCI-60 one-dose screen, 48 h (100 = growth as untreated, 0 = no growth, -100 = all killed). As to conditions: 10 µM unless noted.
As to `Cc1sc(NC(=O)c2ccc(C(C)(C)C)cc2)c(C(=O)O)c1C`, the growth was 78.6% (inactive). Then `C#CCCCCCCC[C@@H]1OC(=O)[C@H]([C@@H](C)CC)NC(=O)[C@H]([C@@H](C)CC)NC(=O)CC(=O)[C@@H]1C`, with 92.7% (inactive). Then `CCOC1=C(Cl)C(=O)C(OCC)=C(Cl)C1=O`, with 128% (inactive); and `O=C1C(=O)c2ccccc2C(O)=C1CCCc1ccc(Oc2ccccc2)cc1`, with 66.1% (inactive); and `CCOc1ccc2nc3ccc(Cl)cc3nc2c1`, with 83.3% (inactive). As for `CC[n+]1c(C)ccc2cc(C)ccc21`, the figure is 96.7% (inactive); as for `COC(=O)/C(Br)=C/c1c[nH]c2ccc(Br)cc12`, 92.3% (inactive); as for `CC(=O)c1ccc2c(c1)c1ccccc1n2C`, -85.3% (active). `Cc1ccc([C@@H]2C[C@H](O)Cc3ccccc3N2)s1`: the growth is 91.2% (inactive). On to `COC(=O)/C=C/c1cc(O)c2oc(-c3ccc(O)c(O)c3)c(C(=O)OC)c2c1`, for which the growth is 18.2% (inactive). In the case of `CCc1c(C)c2ccc(OCC(=O)N=Nc3c(O)[nH]c4ccccc34)c(C)c2oc1=O`, the growth is 56.9% (inactive). As for `CCOC(=O)C1=NN(c2ccccc2)C2=NC(=O)/C(=C\c3cn(-c4ccccc4)nc3-c3cc4ccccc4o3)C(=O)N12`, the figure is 112% (inactive).

With `COc1cc2c(/C=C3\C(=O)Nc4ccc(Br)cc43)c(Cl)n(C)c2cc1C`, the growth was 3.37% (active). As for `COc1cc2c(cc1OC)C(Cc1cc(OC)c(OC)cc1[N+](=O)[O-])=NCC2`, the figure is 56.4% (inactive).

Consider `COc1ccc(-c2nc(SCC(C)C)nc(Nc3ccc([N+](=O)[O-])cc3)c2C#N)cc1`, for which the growth was 89.8% (inactive). Then `O=C(/C=C/c1c[nH]c2ccccc12)c1cc2ccccc2o1`, with 102% (inactive).

Take `O=C(CBr)OCc1ccc([N+](=O)[O-])o1`: the growth is 117% (inactive). With `C/C=C(/C)C(=O)OC1C=C(CO)C(=O)C(OC(=O)C2(C)OC2C)C1C(C)C` (stereo unspecified), the growth was 1.46% (active).

`O=C(Nc1ccc(Cl)c(Cl)c1)O/N=C\c1c(Cl)ccc([N+](=O)[O-])c1Cl`: the growth was 46% (inactive). As for `Oc1ccc(CN(Cc2ccc(C(F)(F)F)cc2)Cc2ccc(O)c3ncccc23)c2cccnc12`, the figure is 41.6% (inactive); as for `COc1cc(-c2nc(/C=C3/C(=O)Nc4ccccc43)c3ccccn23)cc(OC)c1OC`, 111% (inactive).
